Measured values taken from PubChem BioAssay.
The source made the active and inactive calls.

Legend:
Albumin (Bos taurus) = Albumin (Bos taurus) (UniProt P02769); experiment: compounds binding labelled BSA control protein – biochemical, small-molecule microarray, Alexa647 label, 635/667 nm fluorescence, artefact control for SMM control protein annotation, profiling panel (AID 1118); conditions: BSA-A647 binding, fluorescence 635 nm, higher = more signal;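 note: score merges 667 nm emission intensity and signal-to-noise per printed compound spot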
Sequence of Albumin (Bos taurus) (P02769 whole entry, looked up): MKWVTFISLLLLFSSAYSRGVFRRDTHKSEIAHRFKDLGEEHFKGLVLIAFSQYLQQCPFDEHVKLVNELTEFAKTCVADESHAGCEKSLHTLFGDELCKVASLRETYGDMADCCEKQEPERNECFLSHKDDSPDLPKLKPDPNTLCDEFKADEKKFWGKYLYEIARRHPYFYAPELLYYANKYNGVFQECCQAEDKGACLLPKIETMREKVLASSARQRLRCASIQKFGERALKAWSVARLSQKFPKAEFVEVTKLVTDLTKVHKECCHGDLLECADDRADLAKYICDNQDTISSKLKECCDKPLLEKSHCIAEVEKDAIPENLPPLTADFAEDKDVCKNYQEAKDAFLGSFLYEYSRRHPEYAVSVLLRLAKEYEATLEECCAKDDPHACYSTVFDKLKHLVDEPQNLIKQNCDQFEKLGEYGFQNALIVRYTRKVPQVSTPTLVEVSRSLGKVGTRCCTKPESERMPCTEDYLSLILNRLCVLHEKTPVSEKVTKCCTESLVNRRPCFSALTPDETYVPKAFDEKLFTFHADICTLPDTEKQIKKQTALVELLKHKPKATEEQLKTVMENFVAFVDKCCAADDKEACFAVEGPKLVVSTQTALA

[1] = probe aXIP binding to arrayed compounds – biochemical, NeuroSMM set, 635/667 nm fluorescence, primary screen (AID 1119); conditions: small-molecule microarray, higher = more signal, called active from +8 up or from −8 down;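 note: probe is the protein aXip251-270 applied at 1 µg/mL to compound-printed slides; binding of probe to printed compounds measured as 667 nm fluorescence plus signal to noise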
[2] = probe aNOTCH3 binding on compound microarray – biochemical, small-molecule microarray, 635/667 nm fluorescence, primary screen (AID 1120); conditions: higher = more signal;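 note: probe is a biotin-tagged antibody raised against NOTCH3 rather than NOTCH3 protein; score merges spot fluorescence near 667 nm with spot signal to noise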
[3] = probe aNOTCH2 binding on compound microarray – biochemical, small-molecule microarray, 635/667 nm fluorescence, primary screen (AID 1121); conditions: higher = more signal;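 note: score merges feature fluorescence read at 667 nm with its signal to noise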
[4] = target: Carbonic anhydrase 2 (Homo sapiens) (UniProt P00918); experiment: compounds binding carbonic anhydrase 2 – biochemical, small-molecule microarray, Alexa647-labelled CAII, profiling panel (AID 1122); conditions: CAII-A647 binding fluorescence, higher = more signal
[5] = COS7 lysate on small-molecule microarray, probe aHis, 635 nm (AID 1123); conditions: COS7 cell lysate, fluorescence, higher = more signal;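 note: z-score combines 667nm fluorescence intensity with signal-to-noise per printed compound spot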
[6] = probe aLAP1 signal on lysate-treated microarray – cell lysate, small-molecule microarray, COS7 lysate, primary screen (AID 1124); conditions: probe aLAP1, fluorescence, higher = more signal;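 note: lysate comes from COS7 cells expressing LAP1 and is applied at 0.3 µg/mL; score merges spot fluorescence near 667 nm with signal-to-noise over triplicate slides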
Sam68 (KHDRBS1) = experiment: compounds binding KHDRBS1 protein – biochemical, small-molecule microarray, 635 nm fluorescence, primary screen (AID 1125); conditions: higher = more signal;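 note: score merges 667 nm channel intensity with signal to noise over triplicate slides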
[7] = test system: Chordin-like protein 2 (CHRDL2); experiment: compounds binding chordin-like 2 – biochemical, small-molecule microarray, 635 nm fluorescence, primary screen (AID 1126); conditions: fluorescence 635 nm, higher = more signal;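 note: printed compound slides probed with Chrdl2 protein at 4 µg/mL for 1 h at 4 C; score merges 667 nm emission intensity with signal to noise over three replicate slides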
[8] = target: Concanavalin-A (Canavalia ensiformis) (UniProt P02866); experiment: compounds binding concanavalin A lectin – biochemical, small-molecule microarray, Alexa647 label, 635 nm, artefact control for SMM control protein annotation, primary screen (AID 1127); conditions: ConA-A647 binding fluorescence, higher = more signal;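 note: z combines 667 nm emission intensity with signal-to-noise across three replicate slides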
Sequence of Concanavalin-A (Canavalia ensiformis) (P02866 whole entry, looked up): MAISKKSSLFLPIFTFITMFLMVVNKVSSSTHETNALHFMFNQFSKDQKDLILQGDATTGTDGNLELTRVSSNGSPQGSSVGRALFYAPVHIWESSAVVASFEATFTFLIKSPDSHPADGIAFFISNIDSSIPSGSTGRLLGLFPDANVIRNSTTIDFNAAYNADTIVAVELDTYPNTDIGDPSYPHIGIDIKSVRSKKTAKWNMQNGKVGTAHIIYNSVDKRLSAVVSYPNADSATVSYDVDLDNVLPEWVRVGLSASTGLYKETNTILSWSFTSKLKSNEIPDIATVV

[9] = compounds binding Alexa647 anti-His antibody – biochemical, small-molecule microarray, 635 nm fluorescence, artefact control for SMM control protein annotation, primary screen (AID 1128); conditions: higher = more signal;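 note: score merges feature fluorescence with signal-to-noise for each printed compound spot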
[10] = test system: Human papillomavirus type 1a E7 protein (residues 1-88); experiment: HPV1a E7 small-molecule binders, primary screen, biochemical, small-molecule microarray, residues 1-88, 635 nm (AID 1129); conditions: small-molecule microarray binding, fluorescence 635 nm; higher = more signal
[11] = target: Focal adhesion kinase 1 (Homo sapiens) (UniProt Q05397); experiment: PTK2 protein binding on printed compound slides – biochemical, small-molecule microarray, 635/667 nm fluorescence, BSA, DTT, primary screen (AID 1130); conditions: 635 nm fluorescence, higher = more signal;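 note: composite of spot emission at 667 nm and signal to noise over triplicate slides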
Sequence of Focal adhesion kinase 1 (Homo sapiens) (Q05397 whole entry, looked up): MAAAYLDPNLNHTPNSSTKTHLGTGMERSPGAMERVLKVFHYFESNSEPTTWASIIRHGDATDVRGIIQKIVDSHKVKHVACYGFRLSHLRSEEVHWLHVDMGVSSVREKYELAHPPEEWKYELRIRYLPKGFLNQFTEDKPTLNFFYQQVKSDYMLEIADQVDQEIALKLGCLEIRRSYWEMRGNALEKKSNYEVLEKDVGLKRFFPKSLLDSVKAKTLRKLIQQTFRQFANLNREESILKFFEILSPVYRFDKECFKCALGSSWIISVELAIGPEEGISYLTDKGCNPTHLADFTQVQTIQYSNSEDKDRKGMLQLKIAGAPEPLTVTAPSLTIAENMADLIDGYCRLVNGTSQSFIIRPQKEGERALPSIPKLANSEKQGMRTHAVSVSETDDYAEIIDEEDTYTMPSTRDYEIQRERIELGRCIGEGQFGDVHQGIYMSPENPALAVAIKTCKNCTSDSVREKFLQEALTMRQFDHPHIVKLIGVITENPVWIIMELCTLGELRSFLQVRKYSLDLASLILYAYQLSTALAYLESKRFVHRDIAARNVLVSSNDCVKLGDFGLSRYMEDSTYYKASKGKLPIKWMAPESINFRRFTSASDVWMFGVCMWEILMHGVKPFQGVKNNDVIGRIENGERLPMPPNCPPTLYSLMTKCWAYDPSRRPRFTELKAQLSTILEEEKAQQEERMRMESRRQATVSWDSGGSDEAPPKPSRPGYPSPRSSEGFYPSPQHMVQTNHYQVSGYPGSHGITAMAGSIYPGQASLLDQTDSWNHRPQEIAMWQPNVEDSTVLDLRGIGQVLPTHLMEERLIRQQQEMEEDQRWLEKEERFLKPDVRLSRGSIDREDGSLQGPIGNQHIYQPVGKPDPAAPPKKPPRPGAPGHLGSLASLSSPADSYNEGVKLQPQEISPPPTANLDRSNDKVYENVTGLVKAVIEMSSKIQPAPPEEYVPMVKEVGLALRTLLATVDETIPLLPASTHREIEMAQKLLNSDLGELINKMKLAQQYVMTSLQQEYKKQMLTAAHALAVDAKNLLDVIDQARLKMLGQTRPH

[12] = test system: Fibrinogen (Alexa647-labelled); experiment: Alexa647-fibrinogen binding to printed small molecules – biochemical, small-molecule microarray, 635/667 nm fluorescence, artefact control for SMM control-protein annotation, profiling panel (AID 1131); conditions: fibrinogen-A647 binding fluorescence, higher = more signal;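 note: z-score merges 667 nm fluorescence with per-spot signal-to-noise over triplicate slides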
[13] = target: Follistatin (Homo sapiens) (UniProt P19883); experiment: FST protein binding to printed compounds – biochemical, small-molecule microarray, 635/667 nm fluorescence, primary screen (AID 1132); conditions: 635 nm fluorescence, higher = more signal
Sequence of Follistatin (Homo sapiens) (P19883 whole entry, looked up): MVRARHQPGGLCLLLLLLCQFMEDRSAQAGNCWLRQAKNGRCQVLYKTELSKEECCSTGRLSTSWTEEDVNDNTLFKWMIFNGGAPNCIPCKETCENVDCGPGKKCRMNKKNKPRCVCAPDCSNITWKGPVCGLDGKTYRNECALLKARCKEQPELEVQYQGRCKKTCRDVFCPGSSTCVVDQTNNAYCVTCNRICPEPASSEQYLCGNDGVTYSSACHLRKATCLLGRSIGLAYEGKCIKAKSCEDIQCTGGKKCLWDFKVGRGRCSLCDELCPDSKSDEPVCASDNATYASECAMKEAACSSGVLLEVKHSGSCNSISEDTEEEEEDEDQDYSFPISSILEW

[14] = target: Fibroblast growth factor 2 (Homo sapiens) (UniProt P09038); experiment: basic fibroblast growth factor binding to printed compounds – biochemical, small-molecule microarray, 635/667 nm fluorescence, primary screen (AID 1133); conditions: FGF2, fluorescence 635/667, higher = more signal
Sequence of Fibroblast growth factor 2 (Homo sapiens) (P09038 whole entry, looked up): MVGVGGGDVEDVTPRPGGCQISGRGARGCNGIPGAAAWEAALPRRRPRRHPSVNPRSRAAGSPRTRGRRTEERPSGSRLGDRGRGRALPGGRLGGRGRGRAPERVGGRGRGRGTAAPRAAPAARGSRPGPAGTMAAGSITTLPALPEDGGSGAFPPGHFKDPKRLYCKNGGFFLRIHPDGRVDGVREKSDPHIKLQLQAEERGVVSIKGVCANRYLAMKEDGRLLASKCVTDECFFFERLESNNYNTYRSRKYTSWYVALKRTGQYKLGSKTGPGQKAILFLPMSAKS

[15] = JC-1 mitochondrial potential readout, lung cancer cells – cell-based, A549, JC-1 fluorescence, basal, 24 h, 100 nL, profiling panel (AID 1138); conditions: higher = more signal;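 note: A549 lung adenocarcinoma cells under basal conditions with no added stimulus; test concentration not given here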
Lefty1 = Lefty1 protein binding to printed compounds – biochemical, small-molecule microarray, 635/667 nm fluorescence, primary screen (AID 1139); conditions: fluorescence 635/667, higher = more signal
[16] = test system: wheat germ agglutinin (Triticum aestivum), Alexa647-labelled; experiment: Alexa647-WGA lectin binding to printed small molecules – biochemical, small-molecule microarray, 635/667 nm fluorescence, artefact control for SMM control-protein annotation, profiling panel (AID 1140); conditions: WGA-A647 binding, 635 nm fluorescence, higher = more signal;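 note: score merges 667 nm feature emission with signal to noise over triplicate slides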
[17] = target: Luciferin 4-monooxygenase (Photinus pyralis) (UniProt P08659); experiment: inhibition of purified Photinus pyralis luciferase – biochemical, luminescence, purified enzyme, 2006 set, primary screen (AID 1141); conditions: purified firefly luciferase, SteadyGlo luminescence, 30 min; higher = more signal, called active from +8 up or from −8 down;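 note: cell-free assay with purified firefly luciferase at 100 ng per well in PBS; test concentration not given here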
Sequence of Luciferin 4-monooxygenase (Photinus pyralis) (P08659 whole entry, looked up): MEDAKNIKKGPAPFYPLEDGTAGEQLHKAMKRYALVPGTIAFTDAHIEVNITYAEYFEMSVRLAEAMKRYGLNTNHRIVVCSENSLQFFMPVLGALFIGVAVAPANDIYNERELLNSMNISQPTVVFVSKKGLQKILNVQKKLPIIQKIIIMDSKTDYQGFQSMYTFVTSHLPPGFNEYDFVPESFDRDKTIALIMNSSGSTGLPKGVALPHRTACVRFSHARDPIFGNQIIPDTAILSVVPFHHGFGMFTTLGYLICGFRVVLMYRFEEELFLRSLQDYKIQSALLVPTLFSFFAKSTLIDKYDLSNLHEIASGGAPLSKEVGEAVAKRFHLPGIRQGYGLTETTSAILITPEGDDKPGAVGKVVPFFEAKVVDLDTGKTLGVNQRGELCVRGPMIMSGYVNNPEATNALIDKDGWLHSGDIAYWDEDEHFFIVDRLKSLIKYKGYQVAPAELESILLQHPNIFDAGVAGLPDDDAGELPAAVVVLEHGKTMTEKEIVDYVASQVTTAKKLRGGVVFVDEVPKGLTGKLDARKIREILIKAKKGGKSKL

COCCOC(=O)N1C(=O)[C@@]2(c3cc(C#Cc4ccc(OC)cc4)ccc31)[C@H](C(N)=O)[C@H]1C(=O)O[C@H](c3ccccc3)[C@H](c3ccccc3)N1[C@@H]2c1ccccc1OCCO
composite z-score (Albumin (Bos taurus)): 0.73 | composite Z-score [1]: 0.611 (inactive) | composite z-score [2]: 0.293 | composite z-score [3]: 0.151 | composite z-score [4]: 0.653 | composite z-score [5]: 2.54 | composite z-score [6]: 1.11 | composite z-score (Sam68 (KHDRBS1)): 1.3 | composite z-score [7]: 0.565 | composite z-score [8]: 1.17 | composite z-score [9]: 2.24 | composite z-score [10]: 1.21 | composite z-score [11]: 0.861 | composite z-score [12]: 1 | composite z-score [13]: 1.3 | composite z-score [14]: 1.42 | z-score [15]: -1.47 | composite z-score (Lefty1): 1.58 | composite z-score [16]: 0.901 | z-score [17]: 0.0449 (inactive)

CCOc1cc(C(O)C2C=CC3C(=O)N(c4ccccc4)C(=O)C3N2Nc2ccccc2)ccc1O (stereo not given)
composite z-score (Albumin (Bos taurus)): 0.0944 | composite Z-score [1]: -0.224 (inactive) | composite z-score [2]: -0.0647 | composite z-score [3]: -0.164 | composite z-score [4]: 0.617 | composite z-score [5]: 1.31 | composite z-score [6]: 0.791 | composite z-score (Sam68 (KHDRBS1)): 0.381 | composite z-score [7]: -0.988 | composite z-score [8]: 0.403 | composite z-score [9]: 1.3 | composite z-score [10]: 1.19 | composite z-score [11]: 1.54 | composite z-score [12]: 0.896 | composite z-score [13]: 0.608 | composite z-score [14]: -0.106 | z-score [15]: -0.0767 | composite z-score (Lefty1): -0.231 | composite z-score [16]: 0.471 | z-score [17]: -1.15 (inactive)

CCOC(=O)C1=CCC(c2ccc(C)cc2)N(S(=O)(=O)c2ccc(C)cc2)C1 (stereo not given)
composite z-score (Albumin (Bos taurus)): 0.0328 | composite Z-score [1]: 0.798 (inactive) | composite z-score [2]: 0.037 | composite z-score [3]: -0.146 | composite z-score [4]: 0.251 | composite z-score [5]: 1.43 | composite z-score [6]: -0.347 | composite z-score (Sam68 (KHDRBS1)): 0.747 | composite z-score [7]: 0.137 | composite z-score [8]: 0.995 | composite z-score [9]: 0.403 | composite z-score [10]: 0.939 | composite z-score [11]: 0.335 | composite z-score [12]: 0.258 | composite z-score [13]: 0.523 | composite z-score [14]: -0.279 | z-score [15]: 2.06 | composite z-score (Lefty1): 0.288 | composite z-score [16]: 0.396 | z-score [17]: 1.47 (inactive)

COC(=O)[C@@]1(Cc2ccccc2)[C@H]2c3cc(C(=O)N4CCCC4)n(Cc4nc5ccccc5[nH]4)c3C[C@H]2CN1C(=O)c1ccccc1
composite z-score (Albumin (Bos taurus)): 1.03 | composite Z-score [1]: 0.579 (inactive) | composite z-score [2]: 0.537 | composite z-score [3]: 0.404 | composite z-score [4]: 0.653 | composite z-score [5]: 3.34 | composite z-score [6]: 0.988 | composite z-score (Sam68 (KHDRBS1)): 1.3 | composite z-score [7]: -0.72 | composite z-score [8]: 0.912 | composite z-score [9]: 2.51 | composite z-score [10]: 1.24 | composite z-score [11]: 1.22 | composite z-score [12]: 0.656 | composite z-score [13]: 1.11 | composite z-score [14]: -0.297 | z-score [15]: 1.05 | composite z-score (Lefty1): -0.931 | composite z-score [16]: 0.726 | z-score [17]: 1.5 (inactive)

C=CCOC(=O)[C@H]1[C@@H]2C(=O)O[C@@H](c3ccccc3)[C@@H](c3ccccc3)N2[C@@H](c2ccc(OCCOC(=O)[C@@H]3C[C@@H]4C(=O)N[C@@H](CCCC[N+](C)(C)C)C(=O)N4[C@@H]3c3ccc(O)cc3)cc2)[C@]12C(=O)Nc1ccccc12
composite z-score (Albumin (Bos taurus)): 0.0987 | composite Z-score [1]: 0.0848 (inactive) | composite z-score [2]: 0.011 | composite z-score [3]: -0.171 | composite z-score [4]: 0.624 | composite z-score [5]: 0.875 | composite z-score [6]: 0.284 | composite z-score (Sam68 (KHDRBS1)): 1.31 | composite z-score [7]: 1.08 | composite z-score [8]: 1.12 | composite z-score [9]: 1.46 | composite z-score [10]: 1.2 | composite z-score [11]: 0.877 | composite z-score [12]: 0.583 | composite z-score [13]: 1.26 | composite z-score [14]: 1.51 | z-score [15]: -0.849 | composite z-score (Lefty1): 1.18 | composite z-score [16]: 0.494 | z-score [17]: -2.95 (inactive)

C=CCN1C(=O)[C@]2(O[C@H](CCO)[C@@H]([Si](C)(C)c3ccc(OC)cc3)[C@@H]2C)c2cc(N3CCCCC3=O)ccc21
composite z-score (Albumin (Bos taurus)): 0.694 | composite Z-score [1]: 0.801 (inactive) | composite z-score [2]: 0.135 | composite z-score [3]: -0.106 | composite z-score [4]: 0.163 | composite z-score [5]: 1.86 | composite z-score [6]: 0.279 | composite z-score (Sam68 (KHDRBS1)): 1.28 | composite z-score [7]: 0.122 | composite z-score [8]: 0.877 | composite z-score [9]: 1.74 | composite z-score [10]: 1.2 | composite z-score [11]: 0.162 | composite z-score [12]: 0.799 | composite z-score [13]: 1.32 | composite z-score [14]: 0.361 | z-score [15]: 0.517 | composite z-score (Lefty1): 1.52 | composite z-score [16]: 0.679 | z-score [17]: -0.117 (inactive)

COC(=O)c1c(CC[C@@H](CO)NC(=O)N[C@@H](C)Cn2cc(C3(O)CCCCC3)nn2)oc(C(C)=O)c1C(=O)OC
composite z-score (Albumin (Bos taurus)): 0.0745 | composite Z-score [1]: 0.502 (inactive) | composite z-score [2]: 0.0596 | composite z-score [3]: -0.0466 | composite z-score [4]: 0.421 | composite z-score [5]: 0.377 | composite z-score [6]: -0.0869 | composite z-score (Sam68 (KHDRBS1)): 1.29 | composite z-score [7]: 1.02 | composite z-score [8]: 1.02 | composite z-score [9]: 2.77 | composite z-score [10]: 1.12 | composite z-score [11]: -0.262 | composite z-score [12]: 0.747 | composite z-score [13]: 1.22 | composite z-score [14]: 1.29 | z-score [15]: -1 | composite z-score (Lefty1): 1.66 | composite z-score [16]: 0.696 | z-score [17]: 0.599 (inactive)

CN(C)CCCC[C@@H]1NC(=O)[C@H]2C[C@@H](C(=O)NCCCCCNC(=O)CS)[C@@H](c3cccc(OCCO)c3)N2C1=O
composite z-score (Albumin (Bos taurus)): 0.816 | composite Z-score [1]: -0.114 (inactive) | composite z-score [2]: -0.239 | composite z-score [3]: -0.175 | composite z-score [4]: 0.661 | composite z-score [5]: 1.67 | composite z-score [6]: 0.0827 | composite z-score (Sam68 (KHDRBS1)): 1.03 | composite z-score [7]: 0.651 | composite z-score [8]: 0.612 | composite z-score [9]: 1.32 | composite z-score [10]: 0.866 | composite z-score [11]: 0.688 | composite z-score [12]: 0.44 | composite z-score [13]: 1.41 | composite z-score [14]: 1.69 | z-score [15]: 0.446 | composite z-score (Lefty1): 1 | composite z-score [16]: -0.0708 | z-score [17]: -0.804 (inactive)

CCN(CC)c1ccc(N2CC=CC34O[C@@H]5/C=C\CCC(C)OC(=O)C5[C@H]3C(=O)N(C(CO)C(C)C)[C@@H]4C2=O)cc1 (stereo not given in full)
composite z-score (Albumin (Bos taurus)): -0.451 | composite Z-score [1]: 0.211 (inactive) | composite z-score [2]: -0.222 | composite z-score [3]: -0.175 | composite z-score [4]: 0.894 | composite z-score [5]: 0.595 | composite z-score [6]: -0.387 | composite z-score (Sam68 (KHDRBS1)): 0.213 | composite z-score [7]: -0.263 | composite z-score [8]: -1.77 | composite z-score [9]: -0.264 | composite z-score [10]: -0.651 | composite z-score [11]: 0.174 | composite z-score [12]: -0.4 | composite z-score [13]: -0.452 | composite z-score [14]: 0.0509 | z-score [15]: 0.93 | composite z-score (Lefty1): -0.674 | composite z-score [16]: -0.558 | z-score [17]: -1.09 (inactive)
